Details in all cases: concentration: 1 μM, replicates: in singlicate; n = 1
Assay [1] relates to TAOK3.
Assay [2] relates to TBK1.
Assay [3] deals with TEC.
Assay [4] relates to TESK1.
Assay [5] has as its system TGFBR1.
Assay [6] deals with TGFBR2.
The subject of assay [7] is TIE1.
Assay [8] deals with T1, TIE2.
T1 construct: gene TEK

The subject of assay [9] is TLK1.
In assay [10] the test system is TLK2.
For assay [11], the system named is TNIK.
Assay [12] has as its system TNK1.
For assay [13], the system named is TNK2.
For assay [14], the system named is TNNI3K.
The test system of assay [15] is T2, TRKA.
T2 construct: gene NTRK1

Assay [16] concerns TRKB.
Assay [17] concerns T3, TRKC.
T3 construct: gene NTRK3

In assay [18] the test system is TRPM6.
Assay [19] relates to TSSK1B.
Assay [20] deals with TSSK3.
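Note: KINOMEscan kinase panel screen.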

For the compound `Cl.Oc1ccc(-c2nc(-c3ccccc3)[nH]c2-c2ccncc2)cc1` [SB-428218], the “%Inh” value is recorded as 0% in [1]; 18% in [2]; 0% in assay [3]; 36% in [4]; 60% in [5]; 7% in assay [6]. In addition, the “%Inh” value in assay [7], in [8], in assay [9], in [10], in [11] and in [12] was 0% throughout. Moreover, the “%Inh” value came out at 10% in [13]; 0% in assay [14]; 0% in [15]; 63% in [16]; 64% in [17]; 0% in assay [18]. Moreover, the “%Inh” value in [19] and in [20] was 0% each time.

Turning to `Cc1ccc(C(=O)Nc2ccc(Nc3ccnc4cc(-c5ccccn5)ccc34)cc2O)cc1.Cl` [GW440146], the “%Inh” value in [1] is given as 0%; in assay [2], 0%; in assay [3], 13%; in [4], 13%; in assay [5], 3%; in [6], 26%. In addition, the “%Inh” value was 19% in [7]; 0% in assay [8]; 0% in assay [9]; 0% in assay [10]; 0% in assay [11]; 45% in assay [12]. The “%Inh” value in [13] came to 95.3%; in assay [14], 0%; in assay [15] it was 7%; in assay [16], 0%; in assay [17], 34%; in assay [18], 57%. Further, the “%Inh” value in assay [19] amounted to 34%; in assay [20] it was 13%.

`COc1ccccc1CNC(=O)c1cc(C(=O)c2ccccc2C)c[nH]1` [GSK364507]: the “%Inh” value is recorded as 0% in [1]; 19% in assay [2]; 0% in assay [3]; 36% in [4]; 9% in assay [5]; 0% in assay [6]. For the same compound, the “%Inh” value in assay [7], in assay [8], in assay [9], in assay [10], in assay [11] and in assay [12] was 0% in each case. In addition, the “%Inh” value is given as 17% in assay [13]; 0% in assay [14]; 0% in assay [15]; 24% in assay [16]; 2% in [17]; 21% in assay [18]. In addition, the “%Inh” value in assay [19] was 16%; in assay [20], 6%.

With `COc1cc2ncnc(Nc3ccc4nc(-c5ccccc5)[nH]c4c3)c2cc1OC.Cl` [GW282450], the “%Inh” value came to 0% in assay [1]; 12% in assay [2]; 0% in assay [3]; 20% in assay [4]; 0% in [5]; 0% in assay [6]. Also, the “%Inh” value in assay [7] is reported as 1%; in [8], 0%; in assay [9], 0%; in [10] it was 0%; in assay [11], 0%; in assay [12], 0%. Also, the “%Inh” value is given as 9% in [13]; 14% in [14]; 48% in [15]; 0% in assay [16]; 0% in assay [17]; 38% in [18]. Also, the “%Inh” value in assay [19] was 0%; in [20], 21%.

On to `O=C1NC(=O)C(N2CCc3ccccc32)=C1c1ccccc1Cl` [SB-373598], for which the “%Inh” value in [1] turned out to be 15%; in [2] it was 19%; in assay [3], 0%; in [4], 27%; in [5] it was 9%; in [6], 10%. Moreover, the “%Inh” value was 13% in assay [7]; 6% in [8]; 8% in assay [9]; 4% in [10]; 5% in assay [11]; 3% in assay [12]. In addition, the “%Inh” value in assay [13] is given as 11%; in [14], 4%; in assay [15], 22%; in assay [16], 0%; in [17], 4%; in assay [18], 11%. Moreover, the “%Inh” value in assay [19] worked out at 8%; in assay [20] it was 18%.

As for `NC(=O)c1nnc2ccccc2c1N`, the “%Inh” value was found to be 3% in assay [1]; 40% in assay [2]; 0% in assay [3]; 6% in [4]; 1% in [5]; 0% in assay [6]. Moreover, the “%Inh” value was found to be 14% in [7]; 98.7% in assay [8]; 14% in assay [9]; 0% in assay [10]; 3% in [11]; 0% in assay [12]. Besides, the “%Inh” value in assay [13] came out at 0%; in assay [14], 5%; in assay [15], 74%; in assay [16], 20%; in assay [17], 10%; in [18], 24%. Also, the figures for the “%Inh” value in assay [19] and in assay [20] were 5% and 11%, respectively.

As to `Fc1cc(Cl)ccc1Nc1ccnc2cc(-c3ccc(CN4CCCCC4)o3)ccc12` [GW560116], the “%Inh” value amounted to 0% in assay [1]; 14% in assay [2]; 5% in [3]; 19% in assay [4]; 0% in [5]; 0% in assay [6]. For the same compound, the “%Inh” value in [7] was found to be 0%; in assay [8], 0%; in [9], 0%; in [10], 0%; in assay [11] it was 10%; in [12], 0%. Also, the “%Inh” value in [13] amounted to 2%; in assay [14] it was 0%; in assay [15] it was 4%; in assay [16], 19%; in assay [17], 12%; in assay [18] it was 0%. Besides, the “%Inh” value in assay [19] was 0%; in [20] it was 8%.

The record behind these values is PMC5540273 (PLoS ONE, 2017).
